Experimental data from PubChem BioAssay (NCI).
Compounds without any hit were thinned out: in the full panel of roughly 79,000, 15% have a hit. Values without a mark were called inactive. The source made the active and inactive calls. Cut-off read from the data, not from the text of the source: active = growth inhibition above about 70%; inactive = the rest.

What was measured:
[1] = NCI Yeast Anticancer Drug Screen. Data for the rad50 strain (AID 155);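 note: 0% = growth of vehicle-only cultures of the same strain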; conditions: S. cerevisiae rad50 strain growth inhibition, stronger effect = higher value
Outline: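 Readout: growth inhibition relative to vehicle-treated cultures. Compound exposure was carried out in a genetically defined yeast strain deficient in DNA damage repair.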

[2] = NCI Yeast Anticancer Drug Screen. Data for the mec2-1 strain (AID 157); conditions: S. cerevisiae mec2-1 strain, stronger effect = higher value
Outline: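 Using mec2-1 yeast: add compound, measure growth, express inhibition versus vehicle-treated cultures.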

[3] = NCI Yeast Anticancer Drug Screen. Data for the sgs1 mgt1 strain (AID 161);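 note: 0% = growth of cultures given vehicle only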; conditions: S. cerevisiae sgs1 mgt1 strain, stronger effect = higher value
Outline: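 Compounds are added to genetically altered yeast, and growth is compared with cultures given vehicle alone to give percent inhibition.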

[4] = NCI Yeast Anticancer Drug Screen. Data for the cln2 rad14 strain (AID 165);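 note: 0% = growth equal to vehicle treated cultures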; conditions: S. cerevisiae cln2 rad14 strain, stronger effect = higher value
Outline: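 Yeast strain cln2 rad14, bearing defects in cell cycle control and DNA repair, serves as the test system; values reflect growth inhibition compared with vehicle.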

[5] = NCI Yeast Anticancer Drug Screen. Data for the bub3 strain (AID 167); conditions: S. cerevisiae bub3 mutant strain, stronger effect = higher value
Outline: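 Readout: yeast growth inhibition, expressed relative to vehicle-only wells. The test organism is a mutant strain from a panel with lesions in DNA repair or checkpoint genes.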

[6] = NCI Yeast Anticancer Drug Screen. Data for the mlh1 rad18 strain (AID 175); conditions: S. cerevisiae mlh1 rad18 strain growth inhibition, stronger effect = higher value
Outline: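 Steps: expose repair-defective yeast to compound; measure growth; express inhibition against vehicle-treated controls.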

[7] = at 5.0 µM (retest, dose inferred, filed as 0.5)
[8] = at 50.0 µM (retest, dose inferred, filed as 5.0)

| Compound | growth inhibition [1, 7] | growth inhibition [1, 8] | growth inhibition ([1]; at 50.0 µM) | growth inhibition [2, 7] | growth inhibition [2, 8] | growth inhibition ([2]; at 50.0 µM) | growth inhibition [3, 7] | growth inhibition [3, 8] | growth inhibition ([3]; at 50.0 µM) | growth inhibition [4, 7] | growth inhibition [4, 8] | growth inhibition ([4]; at 50.0 µM) | growth inhibition [5, 7] | growth inhibition [5, 8] | growth inhibition ([5]; at 50.0 µM) | growth inhibition [6, 7] | growth inhibition [6, 8] | growth inhibition ([6]; at 50.0 µM) |
| --- | --- | --- | --- | --- | --- | --- | --- | --- | --- | --- | --- | --- | --- | --- | --- | --- | --- | --- |
| COc1ccc2c(Cc3ccccc3)c3[n+](cc2c1OC)CCc1cc2c(cc1-3)OCO2 | 2% | 98% (active) | 98.8% (active) | 8% | 97% (active) | 99.2% (active) | 4% | 99% (active) | 99% (active) | -1% | 98% (active) | 98.2% (active) | 12% | 98% (active) | 98.8% (active) | -4% | 97% (active) | 98.9% (active) |
| CCCCN(CCCC)C(=O)c1ccc(OC(=O)OCC)c(OC)c1 | 4% | 6% | 56.9% | 0% | 10% | 37% | 2% | 31% | 49.8% | 4% | 17% | 8.8% | 2% | 24% | 85.1% (active) | -2% | 29% | 17% |
| CCOC(=O)/C(=C\c1ccccc1)C(=O)CCN1CCOCC1 | 37% | 99% (active) | 95.5% (active) | 24% | 99% (active) | 84.5% (active) | 12% | 99% (active) | 41% | 45% | 99% (active) | 75.9% (active) | 20% | 99% (active) | 76% (active) | 10% | 99% (active) | 84.8% (active) |
| OC1CC2OC2C1O (configuration not stated) | -2% | 3% | -6.25% | -5% | 3% | 3.75% | -2% | 1% | -4.95% | -1% | -1% | 69.6% | 2% | 7% | 18.6% | -1% | 2% | -11.4% |
| CCOC(=O)C1=C(C)NC(=O)NC1c1coc2cc(C)cc(C)c2c1=O (configuration not stated) | -1% | 10% | 12.4% | -2% | 15% | -5% | 3% | 14% | -2.5% | 20% | 5% | 52.2% | 14% | -4% | -15.8% | 0% | 1% | -7.1% |
| CCN(CC)CCNc1ccc2ncn3c4c(OC)ccc(=O)c4c(O)c1c23 | 24% | 96% (active) | 25.4% | 9% | 65% | 19.9% | 3% | 54% | 22.6% | -1% | 29% | -1.95% | 9% | 19% | -13.1% | 9% | 83% (active) | 4.65% |
| CCOC(=O)C(Cc1cc(I)c(Oc2ccc(OC)cc2)c(I)c1)NC(C)=O (configuration not stated) | 36% | 92% (active) | 86.8% (active) | 28% | 96% (active) | 83.2% (active) | 41% | 97% (active) | 69% | 23% | 95% (active) | 89.3% (active) | 39% | 96% (active) | 87.9% (active) | 38% | 95% (active) | 87.8% (active) |
| C1CCC(C2CCC(N3CCCCC3)CC2)CC1 (configuration not stated) | 60% | 78% (active) | 85% (active) | 45% | 77% (active) | 51.4% | 58% | 86% (active) | 82.3% (active) | 63% | 62% | 75.6% (active) | 63% | 84% (active) | 72.8% (active) | 67% | 87% (active) | 79.4% (active) |
| C[C@H]1CC[C@@H]2[C@@H](C)[C@H]3[C@H](C[C@H]4[C@@H]5CC=C6C[C@@H](O)CC[C@]6(C)[C@H]5C[C@H](O)[C@]34C)N2C1 | -6% | 8% | -17.8% | 19% | -7% | -45.2% | -3% | 0% | -7.65% | 16% | -2% | 38.9% | 1% | -6% | -47.1% | 1% | 7% | 3% |
| COc1cc(/C=N/NC(=S)Nc2ccccc2)ccc1O | -20% | 13% | 20.8% | -10% | 34% | 27.4% | -7% | 82% (active) | 66.7% | -31% | 9% | -23.4% | -11% | 60% | 77.7% (active) | -16% | 49% | 30.1% |
| c1ccc2c(c1)-c1cccc3cncc-2c13 | 45% | 62% | 90.7% (active) | 52% | 53% | 92.6% (active) | 19% | 98% (active) | 92.6% (active) | 69% | 99% (active) | 90.9% (active) | 53% | 99% (active) | 91.2% (active) | 33% | 52% | 91.2% (active) |
| C/C(=N\NC(=S)N1CC(C)OC(C)C1)c1ncccn1 (configuration not stated) | 53% | 81% (active) | 99.5% (active) | 43% | 100% (active) | 99.4% (active) | 52% | 100% (active) | 99.5% (active) | 52% | 99% (active) | 99.2% (active) | 44% | 99% (active) | 99.3% (active) | 80% (active) | 99% (active) | 99.3% (active) |
| CN(/N=C/c1ccc(C(=O)O)cc1)C1=NCCCCN1 | -2% | 29% | 5.85% | -4% | 25% | 3.4% | -2% | 45% | -7.95% | 3% | 12% | 40.5% | 2% | 28% | 3.2% | 1% | 33% | -11.1% |
| CCCCC(CC)(COC(C)=O)COC(C)=O | -3% | 0% | 7% | 1% | 2% | 12.7% | 3% | -1% | 2.6% | 2% | 5% | 42.5% | 4% | 4% | -2% | 1% | -1% | -16.7% |
| O=[N+]([O-])/C(Cl)=C(/C(Cl)=C(Cl)Cl)N1CCCCC1 | -3% | 16% | 28.6% | 8% | 25% | 11.7% | 14% | 27% | 34.1% | 13% | 22% | 1.5% | 22% | 34% | 23.6% | 2% | 27% | 43.1% |
| COC(=O)/C(=N\NC(=O)c1ccccc1O)C(C#N)c1ccc(Cl)cc1 (configuration not stated) | -4% | 44% | 62.1% | -1% | 65% | 54.8% | 13% | 73% (active) | 68% | -7% | 42% | 43.4% | -3% | 79% (active) | 71.8% (active) | 0% | 60% | 70.6% (active) |
| Cc1ccc(-c2c(C#N)c(-c3ccc(Cl)cc3)c(C#N)c(=O)n2NS(=O)(=O)c2ccccc2)cc1 | 38% | 50% | 63.2% | 34% | 59% | 71% (active) | 28% | 58% | 69% | 53% | 60% | 63.6% | 52% | 64% | 71% (active) | 31% | 49% | 74.3% (active) |
| C=C1CC(O)C2C(C[Se]c3ccccc3)C(=O)O[C@@H]2C2C(=C)[C@@H](O)CC12 (some centres not stated) | -3% | 27% | 46.4% | 1% | 36% | 52.1% | 0% | 43% | 29.6% | -5% | 5% | -13.3% | -9% | 11% | 30.2% | -2% | 30% | 70.7% (active) |
| COC(=O)/C(C#N)=C(/SC)N(C)C | 4% | 7% | 4.35% | 8% | 15% | 4.1% | 2% | 10% | -10.3% | 6% | 7% | 38.6% | 0% | 7% | 2.55% | 12% | 11% | -10.3% |
